# Experimental data reported in publication PMC4336329 (PLoS ONE, 2015).
# About 14,000 (4.5%) of roughly 310,000 compounds showed an effect of 50% or more. The effect is printed as a negative number. This excerpt belongs to a sample that is enriched for strong results.
# Target: human ether-à-go-go-related gene (hERG) potassium channel (human, UniProt Q12809)
# Test: primary screen, population patch clamp on CHO cells stably expressing hERG; higher = less effect of the substance
# 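Note: peak tail current of the secondary pulse compared with the same well before compound.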
# human ether-à-go-go-related gene (hERG) potassium channel, sequence (Q12809 whole entry, looked up): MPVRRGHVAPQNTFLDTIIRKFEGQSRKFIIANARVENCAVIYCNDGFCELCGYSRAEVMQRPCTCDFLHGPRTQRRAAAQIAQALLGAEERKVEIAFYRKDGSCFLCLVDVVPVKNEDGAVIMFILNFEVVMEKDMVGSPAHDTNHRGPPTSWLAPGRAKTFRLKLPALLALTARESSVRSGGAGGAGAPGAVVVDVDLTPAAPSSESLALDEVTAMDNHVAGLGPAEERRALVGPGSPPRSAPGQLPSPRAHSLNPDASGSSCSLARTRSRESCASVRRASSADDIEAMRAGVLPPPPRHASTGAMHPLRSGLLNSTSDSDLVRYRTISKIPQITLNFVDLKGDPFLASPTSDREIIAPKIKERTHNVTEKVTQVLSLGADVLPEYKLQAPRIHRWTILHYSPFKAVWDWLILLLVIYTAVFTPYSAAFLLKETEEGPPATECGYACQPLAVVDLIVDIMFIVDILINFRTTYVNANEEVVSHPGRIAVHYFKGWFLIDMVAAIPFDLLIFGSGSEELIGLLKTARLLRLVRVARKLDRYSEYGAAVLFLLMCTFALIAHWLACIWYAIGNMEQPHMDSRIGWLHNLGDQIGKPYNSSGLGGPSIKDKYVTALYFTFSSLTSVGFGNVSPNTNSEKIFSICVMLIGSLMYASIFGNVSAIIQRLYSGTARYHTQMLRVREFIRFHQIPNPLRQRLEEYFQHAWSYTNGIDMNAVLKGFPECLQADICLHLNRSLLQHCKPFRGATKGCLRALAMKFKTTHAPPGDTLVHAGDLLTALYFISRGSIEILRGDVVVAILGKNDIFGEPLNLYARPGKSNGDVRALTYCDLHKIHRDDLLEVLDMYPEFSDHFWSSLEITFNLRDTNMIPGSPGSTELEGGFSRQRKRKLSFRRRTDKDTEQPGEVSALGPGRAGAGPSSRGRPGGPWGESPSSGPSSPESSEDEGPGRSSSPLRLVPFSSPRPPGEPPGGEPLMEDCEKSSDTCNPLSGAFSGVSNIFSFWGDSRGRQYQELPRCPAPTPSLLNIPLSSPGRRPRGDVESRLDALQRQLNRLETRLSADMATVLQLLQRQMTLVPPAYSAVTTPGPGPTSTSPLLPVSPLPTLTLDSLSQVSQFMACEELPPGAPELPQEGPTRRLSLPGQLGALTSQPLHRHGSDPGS
row,Structure (SMILES),"hERG current change (%, negative = inhibition) at 10uM [%]"
1,Cc1cc(C)cc(NC(=O)[C@H](NC(=O)[C@@H]2Cc3ccccc3CN2)c2ccccc2)c1,-0.0454
2,CN(C)C(C(=O)NC1CCCCC1)c1ccc(Cl)cc1 (stereo not drawn),4.27
3,COc1cccc(CN2CCN(S(=O)(=O)c3ccc(Br)cc3)CC2)c1,-29.4
4,CCOC(=O)C1(Cc2ccccc2C)CCCN(C(=O)CCc2c(C)noc2C)C1 (stereo not drawn),-29.3
5,O=C(CNCCc1ccc(F)cc1)Nc1cc(F)ccc1F.O=C(O)C(=O)O,-19.9
6,COc1c2c(cc3c1C(CC(O)Cc1ccccc1)N(C)CC3)OCO2 (stereo not drawn),-61.3
7,COc1ccc(NC(=O)NC2(C(=O)N3CCCC3)CCCCC2)cc1,22
8,O=C(OCCOCCN=C1NS(=O)(=O)c2ccccc21)c1ccccc1,2.47
9,CCOc1ccc(NC(=O)CSc2nc3ccccc3c(=O)n2CCCC(=O)NCC2CCCO2)cc1 (stereo not drawn),3.34
10,COc1ccc(OC)c(NC(=O)CCCN2C(=O)C3C4C=CC(C4)C3C2=O)c1 (stereo not drawn),-3.43
11,COc1cccc(NC(=O)N2CCN(c3cccc(C)c3)C(C)C2)c1 (stereo not drawn),-16
12,Cc1cc(C)cc(Nc2cc(C)nc3nc(C)nn23)c1,-14.7
13,Cc1ccc2c(c1)N(C(=O)CCC(=O)N1CCN(c3cccc(C)c3C)CC1)CCO2,-18.7
14,CC(=O)c1cccc(NC(=O)c2ccc3c(c2)C(=O)N(Cc2cccnc2)C3=O)c1,-9.85
15,C=CCSc1nc2ccccc2[nH]1,25
16,CCC(=O)Nc1ccc(N2CCN(C(=O)c3ccccc3C)CC2)cc1,0.168
17,CCOc1ccc(NC(=S)NC(C)C(c2ccccc2)N2CCN(C)CC2)cc1 (stereo not drawn),-58.5
18,COc1cc(/C=C/C(=O)OCC(=O)c2c(N)n(C)c(=O)n(C)c2=O)ccc1OC(F)F,6.4
19,O=[N+]([O-])c1ccccc1/C=C/CN1CCCCC1,-6.44
20,COCCCn1c(C)nnc1SCC(=O)NNC(=O)COc1ccc(Cl)cc1,22.6
21,CCOc1ccccc1N1CCN(Cc2cccc(OC)c2O)CC1,-25.8
22,CC(C)(C)OC(=O)NC(Cc1ccccc1)C(=O)O (stereo not drawn),-50.5
23,CCc1c(C)nc2ncnn2c1N1CCCC(C(=O)Nc2cc(F)ccc2C)C1 (stereo not drawn),-40.6
24,COc1cc(Cl)c(C)cc1NC(=O)c1cc(S(=O)(=O)N(C)C)ccc1N1CCCC1,-51.8
